“And” between values parts separate entries of the source, which are not always exact repeats. Equal entries are not always repeated. Records with an inconclusive call do not appear. The source made the active and inactive calls. Calls follow the shape of the dose curve; as a rule, active = well fitted inhibition curve with a large enough effect; inconclusive = small, poorly fitted or top-dose-only effect; inactive = no such curve, though single readings can be large or run the other way.
assay: Primary qHTS for inhibitors of nuclear receptor binding SET domain protein 2 (NSD2) in an RCH-ACV wild type WT cells (2C) (AID 1645877); conditions: RCH-ACV (leukaemia line) NSD2 WT (2C) viability, CellTiter-Glo, 72 h; series mostly up to 44.9 µM; activity change, negative = cell killing: at the top concentration; also: nearly all actives have a fitted effect of over 70% in size
Source text: Assay Provider: Jonathan D. Licht, MD
University of Florida College of Medicine, Gainesville, FL
Mutations in epigenetic regulators are common in relapsed pediatric acute lymphoblastic leukemia (ALL). Here, we uncovered the mechanism underlying the relapse of ALL driven by an activating mutation of the NSD2 histone methyltransferase (p.E1099K). […] Correction of this mutation restored glucocorticoid sensitivity. The transcriptional response to glucocorticoids was blocked in NSD2 mutant cells due to depressed glucocorticoid receptor (GR) levels and the failure of glucocorticoids to autoactivate GR expression. […] Pre-treatment of NSD2 p.E1099K cell lines and PDX samples with PRC2 inhibitors reversed glucocorticoid resistance in vitro and in vivo.
High-throughput drug screening of isogenic RCH-ACV cell lines was performed at the National Center for Advancing Translational Science (NCATS), National Institutes of Health as previously described (1). Briefly, isogenic RCH-ACV NSD2 p.E1099K mutant (9B) and WT cells (2C) were plated at 500 cells/well in a 1536-well plate with a 72-hour incubation with compounds prior to addition of CellTiter-Glo to assess cell viability. NCATS libraries screened include: NPC, MIPE 5.0, Kinase and NPACT. To determine compound activity in the qHTS assay, the concentration-response data for each sample was plotted and modeled by a four-parameter logistic fit yielding IC50 and efficacy (maximal response) values. The area under the curve (AUC) of the dose-response curve ensures both efficacy (magnitude of cell killing) and potency (concentration that elicits cell killing) are accounted for in the analysis of activity.
1. Tobie D Lee, Olivia W Lee, Kyle R Brimacombe, Lu Chen, Rajarshi Guha, Sabrina Lusvarghi, Bethilehem G Tebase, Carleen Klumpp-Thomas, Robert W Robey, Suresh V Ambudkar, Min Shen, Michael M Gottesman, Matthew D Hall. A High-Throughput Screen of a Library of Therapeutics Identifies Cytotoxic Substrates of P-glycoprotein. Mol Pharmacol. 2019, Nov;96(5):629-640.
% is scaled to controls: 0 for no effect and ±100 for the full control effect; potency is read from the fitted curve at half-maximal effect.

Row | SMILES | Potency | activity change, negative = cell killing | outcome
1 | COc1cc(-c2nn(C3CCC(N4CCN(C(C)=O)CC4)CC3)c3ncnc(N)c23)ccc1NC(=O)c1cc2ccccc2n1C (stereo not given) | 258 nM (active) and 1.05 µM (active) | – | –
2 | CCOc1ccccc1OCCNC(C)Cc1ccc(OC)c(S(N)(=O)=O)c1 (stereo not given) | – | -8.13% (inactive) | –
3 | C[C@@H]1COC(Nc2ccc3ncnc(Nc4ccc(OCc5nccs5)c(Cl)c4)c3c2)=N1 | 11.8 µM (active) | – | –
4 | C=C1C(=CC=C2CCC[C@]3(C)[C@@H]([C@H](C)C=C[C@H](C)C(C)C)CC[C@@H]23)C[C@@H](O)C[C@@H]1O | – | 5.63% (inactive) | –
5 | Cc1ccc(C(=O)Nc2cccc(C(F)(F)F)c2)cc1-c1ccc2nc(NCCN3CCOCC3)ncc2c1 | 1.83 µM (active) and 4.17 µM (active) | – | –
6 | Nc1ccc(C(=O)c2cc3c(ccc4ccccc43)[nH]2)cc1 | 1.71 µM (active) | – | –
7 | CN(C)CC(C)(C)CNc1nn2c(-c3ccccc3)nnc2cc1C1CCC1 | – | -10.4% (inactive) | –
8 | CN(C)CCCN=c1c2ccccc2n(C)c2[nH]c(=O)n(C)c(=O)c12 | 11.8 µM (active) | – | –
9 | CN(c1ncccc1CNc1nc(Nc2ccc3c(c2)CC(=O)N3)ncc1C(F)(F)F)S(C)(=O)=O | 8.33 µM (active) | – | –
10 | COC(=O)Nc1ccc(-c2nc(N3CCOCC3)c3cnn(C4CCN(Cc5cccnc5)CC4)c3n2)cc1 | 0.662 µM (active) | – | –
11 | CS(=O)(=O)c1ccc(-c2cnc(N)c(C(=O)Nc3ccccc3)n2)cc1 | 2.63 µM (active) | – | –
12 | O=C(O)CCCc1c[nH]c2ccccc12 | – | -2.71% (inactive) | –
13 | COC(=O)C1=C(C)NC(C)=C(C(=O)OCCN2CCN(C(c3ccccc3)c3ccccc3)CC2)C1c1cccc([N+](=O)[O-])c1 (stereo not given) | 9.34 µM (active) | – | –
14 | C1Cc2[nH]nc(-c3nn[nH]n3)c2C1 | – | – | inactive
15 | C[C@]1(CO)CN(c2cc(C(=O)Nc3ccc4c(c3)-c3c(c(C(N)=O)nn3-c3ccc(F)cc3)CC4)c(Cl)cn2)C[C@@]1(C)CO | 3.25 µM (active) | – | –
16 | O=c1c2ccccc2nc2n1CCc1c-2[nH]c2ccccc12 | – | -19.5% (inactive) | –
17 | CNC(=O)c1ccc(N2C(=S)N(c3cnc(C#N)c(C(F)(F)F)c3)C(=O)C23CCC3)cc1F | – | -1.39% (inactive) | –
18 | COc1cc2c(Oc3ccc4[nH]c(C)cc4c3F)ncnc2cc1OCCCN1CCCC1 | 7.28 µM (active) and 7.42 µM (active) | – | –
19 | COc1ccc2c(c1)CC[C@@H](CN(C)CC(=O)O)[C@H]2c1ccccc1 | inactive | – | –
20 | CC(=O)OCCN1C(=O)c2c(C)nc3ccc(S(=O)(=O)N4CCOCC4)cc3c2C1=O | – | 7.67% (inactive) | –

Row | SMILES | Potency | activity change, negative = cell killing | outcome
21 | Cn1c(CNc2ccc(C(=N)N)cc2)nc2cc(C(=O)N(CCC(=O)O)c3ccccn3)ccc21 | inactive | – | –
22 | C[C@@H]1CN(CC(=O)Nc2ccc3c(c2)Cc2cccc(-c4cc(=O)cc(N5CCOCC5)o4)c2S3)C[C@H](C)O1 | 4.68 µM (active) | – | –
23 | Cn1c(=O)n(-c2ccc(C(C)(C)C#N)cc2)c2c3cc(-c4cnc5ccccc5c4)ccc3ncc21 | 91.6 nM (active) and 42.8 nM (active) | – | –
24 | CC(C)(O)c1cc2nc(-c3cnc(N)nc3)nc(N3CCOCC3)c2s1 | 0.372 µM (active) | – | –
25 | COc1cc(C)c(Sc2cnc(NC(=O)c3ccc(CNC(C)C(C)C)cc3)s2)cc1C(=O)N1CCN(C(C)=O)CC1 (stereo not given) | 8.33 µM (active) and 5.78 µM (active) | – | –
26 | COc1cc2c(Oc3ccc(-c4cnc(Nc5ccc(F)cc5)n(C)c4=O)cc3F)ccnc2cc1OCCCN1CCOCC1 | 4.59 µM (active) and 2.09 µM (active) | – | –
27 | CN[C@H]1CCc2cc(OC)c(OC)c(OC)c2-c2ccc(OC)c(=O)cc21 | 0.118 µM (active) | – | –
28 | Nc1ccccc1NC(=O)c1ccc(CNc2nccc(-c3cccnc3)n2)cc1 | 205 nM (active) and 590 nM (active) | – | –
29 | CC(C)Nc1cc(C(F)(F)F)cc2nc(NC(=O)c3cccnc3)nn12 | – | -19.3% (inactive) | –
30 | C#Cc1cccc(Nc2ncnc3cc(OC)c(OCCCCCCC(=O)NO)cc23)c1 | 230 nM (active) and 296 nM (active) | – | –
31 | CCNC(=O)Nc1ccc2ncc(Nc3ccc(C)cc3)nc2n1 | – | – | inactive
32 | Cc1ccc(C(N)=O)cc1Nc1nccc(-c2cn(C(C)C)c3cnccc23)n1 | 1.66 µM (active) | – | –
33 | Cc1cc(CN2CCN(c3c(Br)cnc4nc(-c5ccc(N6CCN(C)CC6)cc5)[nH]c34)CC2)no1 | 145 nM (active) and 296 nM (active) | – | –
34 | Cc1ccc(S(=O)(=O)Nc2cc(Cl)ccc2C(=O)Nc2nc(-c3ccccc3)cs2)cc1 | – | -18% (inactive) | –
35 | Cc1c(CN2CCN(S(C)(=O)=O)CC2)sc2c(N3CCOCC3)nc(-c3cnc(N)nc3)nc12 | 32.5 nM (active) and 118 nM (active) | – | –
36 | Nc1nc(Nc2ccc(S(N)(=O)=O)cc2)nn1C(=O)c1c(F)cccc1F | 1.63 µM (active) and 1.86 µM (active) | – | –
37 | Cc1cn2c(-c3cn[nH]c3)cnc2c(Nc2ccc(C(=O)N3CCNCC3)cc2F)n1 | 12.9 µM (active) | – | –
38 | N#CCNC(=O)c1ccc(-c2ccnc(Nc3ccc(N4CCOCC4)cc3)n2)cc1 | 1.15 µM (active) and 2.95 µM (active) | – | –
39 | Nc1cccc(-c2cc3c(Oc4cccc(O)c4)ncnc3[nH]2)c1 | 1.15 µM (active) and 833 nM (active) | – | –
40 | Cn1cncc1[C@@](N)(c1ccc(Cl)cc1)c1ccc2c(c1)c(-c1cccc(Cl)c1)cc(=O)n2C | – | -15.7% (inactive) | –

— PubChem BioAssay (NCATS)
